An excerpt weighted towards active compounds, which were near 3.7% of everything screened.
PfHsp90 yeast 2: growth inhibition of yeast expressing Plasmodium Hsp90; S. cerevisiae expressing PfHsp90, BacTiter-Glo ATP, 48 h; yeast lacking PDR1 and PDR3 efflux regulators; inhibition, % at 9.4 µM; 310,000 tested, 0.32% active; AID 504621;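 active means every replicate shows inhibition above about 80%, whatever the replicate mean, limit read from the data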;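 further: 0% = DMSO neutral controls and 100% = 20 µM radicicol positive controls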
TIM10 inh: inhibits growth of TIM10 yeast strain. S. cerevisiae TIM10 strain growth, BacTiter-Glo luminescence, 24 h. inhibition, % at 10 µM. 330,000 tested, 1.4% active. AID 463195;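 active means inhibition of 40% or more at the single tested concentration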;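 further: wild-type TIM10 isogenic control strain grown at permissive 25 °C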
tim10-1 inh: growth inhibitors of tim10-1 mutant yeast | S. cerevisiae tim10-1 ts strain growth, BacTiter-Glo, 24 h | inhibition, % at 20 µM | 330,000 tested, 2.2% active;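 active means inhibition of at least 40%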;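 further: mutant grown at 25 °C; 0% = DMSO wells with yeast and 100% = wells holding no yeast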
NLRP3 yeast inh: NALP3 inhibition in yeast. Yeast reconstituted NLRP3/ASC/caspase-1, beta-gal luminescence, 24 h. inhibition, % at 10 µM. 330,000 tested, 0.39% active;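 active means inhibition of 50% or more; inactive means inhibition below 50%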;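 further: plate controls were induced DMSO wells for no effect and uninduced yeast grown without galactose for full effect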
tim23-1 inh: tim23-1 yeast growth inhibition; S. cerevisiae tim23-1 growth, BacTiter-Glo luminescence, 24 h; inhibition, % at 20 µM; 330,000 tested, 1.3% active; AID 463212;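 active means growth inhibition of the mutant yeast at or above 50%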;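 further: temperature-sensitive mutant grown at 25 °C; plate controls were DMSO-treated mutant yeast for no effect and medium wells lacking yeast for full effect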
tim10-1 conf: tim10-1 yeast growth inhibition, confirmed. inhibition, % at 20 µM. shares compounds with tim10-1 inh. 7,400 tested, 56% active. S. cerevisiae tim10-1 ts strain growth, BacTiter-Glo, 24 h;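 active means inhibition of yeast growth at or above a set limit in either of two repeat tests at 20 µM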;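 further: tim10-1 mutant grown at permissive 25 °C to find synthetic lethal compounds; 0% = DMSO yeast wells and 100% = medium wells without yeast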
An asterisk follows results filed as active.

How did CN1CCN(S(=O)(=O)c2ccc(Br)c3nsnc23)CC1 do in these assays?
TIM10 inh: -13.8; tim10-1 inh: 46.1*; NLRP3 yeast inh: 8.3; tim23-1 inh: -10.3; tim10-1 conf: -10.2

How did CCCCN(C(=O)c1[nH]c(C)c(C(=O)OCC)c1C)c1c(N)n(CCCC)c(=O)[nH]c1=O do in these assays?
PfHsp90 yeast 2: -22.8; TIM10 inh: -0.7; tim10-1 inh: -1.6; NLRP3 yeast inh: 7.1; tim23-1 inh: -9.8

Results for COC(=O)c1cc(NC(=O)c2ccccc2)c(=O)oc1C ?
PfHsp90 yeast 2: 22.9; TIM10 inh: 19.1; tim10-1 inh: 11.6; NLRP3 yeast inh: -5.1; tim23-1 inh: 16.7

What do the screens show for `O=C(OCc1cccc([N+](=O)[O-])c1)c1ccc2ccccc2n1`?
TIM10 inh: 37.0; tim10-1 inh: 35.8; NLRP3 yeast inh: 5.4; tim23-1 inh: 23.4

Results for N=C1/C(=C/c2coc3ccccc3c2=O)C(=O)N=C2SC(c3ccco3)=NN12 ?
TIM10 inh: 4.0; tim10-1 inh: -6.2; NLRP3 yeast inh: 17.6; tim23-1 inh: 10.9

How did CCOC(=O)N1C(=O)[C@@](c2ccc(Cl)cc2)(C(C)C)N1C(=O)OCC do in these assays?
PfHsp90 yeast 2: -15.6; TIM10 inh: -10.4; tim10-1 inh: 44.0*; NLRP3 yeast inh: 23.1; tim23-1 inh: -16.1; tim10-1 conf: 45.0*

Results for Cc1ccc(NC(=O)CS(=O)Cc2nc(-c3ccc(C)cc3)oc2C)cc1 (centres undefined) ?
PfHsp90 yeast 2: 9.6; TIM10 inh: 21.8; tim10-1 inh: 40.4*; NLRP3 yeast inh: 8.6; tim23-1 inh: 20.5; tim10-1 conf: 13.9

Results for COc1ccc(-c2c(C)sc(NC(=O)c3ccnn3C)c2C#N)cc1 ?
PfHsp90 yeast 2: -3.1; TIM10 inh: -0.3; tim10-1 inh: 17.7; NLRP3 yeast inh: -0.2; tim23-1 inh: 6.0

What do the screens show for `O=C(CC1C(=O)NCCN1Cc1c(F)cccc1Cl)NCCCN1CCCC1=O` (centres undefined)?
PfHsp90 yeast 2: -8.2; TIM10 inh: -2.0; tim10-1 inh: -6.3; NLRP3 yeast inh: 11.8; tim23-1 inh: -6.4

How did O=C(c1ccc(O)cc1)c1ccc(Cl)cc1 do in these assays?
PfHsp90 yeast 2: 4.8; TIM10 inh: -3.9; tim10-1 inh: 40.0; NLRP3 yeast inh: 3.5; tim23-1 inh: 39.5; tim10-1 conf: 25.7

How did O=C(Nc1cccnc1)c1cn(-c2ccccc2)nc1-c1cccs1 do in these assays?
PfHsp90 yeast 2: 24.1; TIM10 inh: 39.9; tim10-1 inh: 43.2*; NLRP3 yeast inh: 28.8; tim23-1 inh: 42.4; tim10-1 conf: 42.9*

What do the screens show for `O=C(O)c1ccccc1C(=O)N1N=C2/C(=C/c3cccc([N+](=O)[O-])c3)CCCC2C1c1cccc([N+](=O)[O-])c1` (centres undefined)?
PfHsp90 yeast 2: 11.6; TIM10 inh: 21.4; tim10-1 inh: 43.8*; NLRP3 yeast inh: -6.8; tim23-1 inh: 19.9; tim10-1 conf: 31.0

Results for CCOC(=O)C1=CNS(=O)(=O)NC1CCc1ccccc1 (centres undefined) ?
PfHsp90 yeast 2: -8.5; TIM10 inh: -3.3; tim10-1 inh: 21.9; tim23-1 inh: 33.4

How did COc1ccc(S(=O)(=O)N2CN(Cc3ccco3)c3nc4ccccc4nc32)cc1 do in these assays?
PfHsp90 yeast 2: -13.9; TIM10 inh: 19.5; tim10-1 inh: 47.0*; NLRP3 yeast inh: -7.8; tim23-1 inh: 26.7; tim10-1 conf: 27.2

What do the screens show for `CN1CCCC(CC2Oc3ccccc3Sc3ccccc32)C1` (centres undefined)?
PfHsp90 yeast 2: 21.5; TIM10 inh: 19.5; tim10-1 inh: 40.1*; NLRP3 yeast inh: 28.2; tim23-1 inh: 4.4; tim10-1 conf: 19.9

What do the screens show for `O=C(CC1S/C(=N/N=C2CCCCCC2)NC1=O)Nc1ccc(Br)cc1F` (centres undefined)?
PfHsp90 yeast 2: -7.7; TIM10 inh: 17.1; tim10-1 inh: 44.0*; NLRP3 yeast inh: 20.8; tim23-1 inh: 34.6; tim10-1 conf: 21.5

How did COc1ccc(/C(N)=N/OC(=O)CN(C)S(=O)(=O)c2ccccc2)cc1 do in these assays?
PfHsp90 yeast 2: -27.7; TIM10 inh: -17.5; tim10-1 inh: -8.6; NLRP3 yeast inh: 26.8; tim23-1 inh: -6.6

How did Cc1ccc(S(=O)(=O)c2nc(S(C)(=O)=O)sc2N2CCC(C)CC2)cc1 do in these assays?
PfHsp90 yeast 2: -8.4; TIM10 inh: 24.9; tim10-1 inh: 46.3*; NLRP3 yeast inh: -4.8; tim23-1 inh: 46.6; tim10-1 conf: 18.4

How did O=C(OCN1C(=O)c2ccccc2C1=O)C1CCCCC1 do in these assays?
PfHsp90 yeast 2: 0.8; TIM10 inh: 2.5; tim10-1 inh: 22.6; NLRP3 yeast inh: -9.9; tim23-1 inh: 10.4

How did O=C(c1cc2cc(Cl)ccc2[nH]1)N1CCN(Cc2ccc3c(c2)OCO3)CC1 do in these assays?
PfHsp90 yeast 2: 8.1; TIM10 inh: 24.5; tim10-1 inh: 48.8*; NLRP3 yeast inh: -4.9; tim23-1 inh: 37.2; tim10-1 conf: -27.4

What do the screens show for `COc1cc(S(=O)(=O)N2CCN(C)CC2)c(OC)cc1Cl`?
PfHsp90 yeast 2: -5.9; TIM10 inh: -24.7; tim10-1 inh: -5.0; NLRP3 yeast inh: 2.0; tim23-1 inh: 7.8

How did COc1cccc(C(C)NC(=S)NCc2ccc(F)cc2)c1 (centres undefined) do in these assays?
PfHsp90 yeast 2: -8.2; TIM10 inh: 24.8; tim10-1 inh: 41.8*; NLRP3 yeast inh: 9.5; tim23-1 inh: 24.2; tim10-1 conf: -0.6

What do the screens show for `O=C(NCc1ccc(Cl)cc1)C1CCN(C(=O)Cc2ccccc2)CC1`?
PfHsp90 yeast 2: 4.8; TIM10 inh: 6.3; tim10-1 inh: 12.4; NLRP3 yeast inh: 4.9; tim23-1 inh: -4.3

How did CC(=O)NNC(=O)c1[nH]c2ccc(Br)cc2c1-c1ccccc1 do in these assays?
PfHsp90 yeast 2: 1.6; TIM10 inh: 12.9; tim10-1 inh: 18.9; NLRP3 yeast inh: 11.7; tim23-1 inh: 10.5

What do the screens show for `CCOc1ccc(NC(=S)NC23CC4CC(CC(C4)C2)C3)cc1`?
PfHsp90 yeast 2: 31.6; TIM10 inh: -4.3; tim10-1 inh: -2.9; NLRP3 yeast inh: 19.9; tim23-1 inh: -8.2

Results for Cc1ccc(OC(=O)c2cccc([N+](=O)[O-])c2)c(-n2nc3ccccc3n2)c1 ?
PfHsp90 yeast 2: -1.3; TIM10 inh: -14.9; tim10-1 inh: 25.0; NLRP3 yeast inh: -9.2; tim23-1 inh: -3.7

How did O=C(c1cc(COc2ccc(F)c(F)c2)on1)N1CCN(C2CCCCC2)C(=O)C1 do in these assays?
PfHsp90 yeast 2: -23.3; TIM10 inh: -17.6; tim10-1 inh: 40.4*; NLRP3 yeast inh: 18.6; tim23-1 inh: 33.1; tim10-1 conf: -29.4

How did Cc1cccc(Nc2nc(N)c([N+](=O)[O-])c(N3CCN(C)CC3)n2)c1 do in these assays?
PfHsp90 yeast 2: -10.1; TIM10 inh: 0.5; tim10-1 inh: 10.7; NLRP3 yeast inh: 10.6; tim23-1 inh: -3.1

How did O=C(Nc1nc(-c2nc3ccccc3s2)cs1)c1ccco1 do in these assays?
PfHsp90 yeast 2: -39.3; TIM10 inh: -35.2; tim10-1 inh: -6.4; NLRP3 yeast inh: 8.5; tim23-1 inh: -11.6

What do the screens show for `COc1cc(C(=O)N2CCN(c3cccc(C)c3C)CC2)cc(OC)c1OC`?
PfHsp90 yeast 2: -49.1; TIM10 inh: 20.5; tim10-1 inh: 42.0*; NLRP3 yeast inh: -15.8; tim23-1 inh: 42.2; tim10-1 conf: 1.6

How did Cc1ccc(N2C(=O)N3[C@H]4c5ccccc5OC[C@@H]4[C@@H](c4ccccc4)[C@@]3(C)C2=O)cc1 do in these assays?
PfHsp90 yeast 2: -10.7; TIM10 inh: 7.2; tim10-1 inh: 49.0*; NLRP3 yeast inh: 24.4; tim23-1 inh: 24.4; tim10-1 conf: 19.0
